65 molecules from ChEMBL document CHEMBL4513216, “Probing the Open Global Health Chemical Diversity Library for Multistage-Active Starting Points for Next-Generation Antimalarials” (ACS Infect Dis, 2020) can be followed below.

Molecules are shown by their SMILES. About 8,600 (12%) of roughly 69,000 compounds showed an effect of 50% or more. For the sample, strong results were picked, then their nearest neighbours and some compounds at random.

This experiment concerns Plasmodium berghei. The experiment in a line: Screen against P. berghei liver stage (PbLuc), transformed with Luciferase, at 10uM. The class given is functional, HepG2. The settings on record: tested at 10 uM.
Turning to `CCc1nnc(CNC(=O)CCC2CCCN(C)C2)s1` (stereo not given), the INHIBITION is listed as -57.5%. Turning to `COc1ccc(CNc2cccnc2-n2cccn2)cc1OC`, the INHIBITION is 23.9%.

For `CC(C1CCN(Cc2cnn(C)c2C2CC2)CC1)N1CCN(C)CC1` (stereo not given), the INHIBITION is reported as 29%. Regarding `O=C(Nc1c(N2CCCC2)cccc1N1CCCC1)c1cnsn1`, the INHIBITION was 42.4%. Take `Cn1nc(CNC(=O)C2CCCCC2)cc1C1CC1`: the INHIBITION is reported as 13.6%. The value for `CC(c1cccc(-c2ncccc2F)c1)N(C)C` (stereo not given) was -17.4%; that for `O=C(N1CCCO1)[C@@]12CCO[C@@H]1CCN(Cc1cccs1)C2` was 40.1%. The result for `Cc1ccc(OCC(O)CN2CCc3c(ncn3C3CC3)C2)cc1` (stereo not given) reads 58.5%; that for `C[C@]1(O)CCN(Cc2c[nH]cn2)C[C@@H]1Oc1cccc(F)c1`, 32.3%; that for `Cc1nccn1C1CCCN(C(=O)c2cccc(Cn3ccnc3)c2)C1` (stereo not given), -6.14%. As to `CNS(=O)(=O)c1ccc(CNC(=O)Nc2cc(C)on2)s1`, the INHIBITION was 24.3%. The value for `CC(=O)NCCC(=O)Nc1sccc1C(=O)C(C)(C)C` was 48.9%. The result for `CN1C(=O)CC(c2cnn(C)c2)C12CCN(C(=O)C1CC=CC1)CC2` (stereo not given) reads -16.5%; that for `CN(C)[C@@H]1CCN(C(=O)c2ccsc2)[C@H]1Cc1cccnc1`, 38.1%. Turning to `CC(C)c1nc(CN2CCCC2Cn2cccn2)no1` (stereo not given), the INHIBITION was determined as 19.6%. In the case of `Cc1ccn(-c2ccccc2NCc2cscn2)n1`, the INHIBITION is 52.4%. The result for `O=C(NCc1ccc(F)cc1)NCC(O)(c1cccs1)C1CC1` (stereo not given) reads -11.8%; that for `Cc1ncsc1CN1CCOC(C)(C(=O)N(C)C)C1` (stereo not given), 21.1%. The result for `Cc1cc(NC(=O)N2CCC[C@@H]2CO)nn1-c1ccccc1Cl` reads 30.8%; that for `CCOC(=O)CC(NC(=O)c1cn(Cc2ccccc2F)nn1)C(C)C` (stereo not given), 72.6%. The value for `CN(Cc1ccco1)C(=O)C1CSCN1C(=O)C1CCC1` (stereo not given) was -16%; that for `CCN1CC(CN(C)Cc2nc(-c3ccc(F)cc3F)oc2C)CC1=O` (stereo not given) was 26.5%. Regarding `CO[C@H]1CN(C(=O)c2nc(-c3ccccc3)[nH]c2C)CC[C@H]1N`, the INHIBITION is 5.78%.

Regarding `Cc1cccc(-n2cc3nc(N4CCC(C)CC4)[nH]cc-3c2=O)c1`, the INHIBITION stood at 23.4%. The result for `CN1C[C@H]2CNC[C@@]2(C(=O)N2CCN(c3ncccc3C#N)CC2)C1` reads 48.1%. The result for `COc1cn(-c2ccccc2)nc1C(=O)NCCN1CCCC(C)C1` (stereo not given) reads 22.3%. The result for `CC(C)c1nc(C2CCCN2CCS(=O)(=O)c2ccccc2)no1` (stereo not given) reads -12.6%.

As for `COc1ccc(Cn2cc(C(C)O)nn2)cc1` (stereo not given), the INHIBITION was determined as 19.9%.

Turning to `O=c1ccc2c(n1Cc1cccnc1)CCN(C1CCOC1)CC2` (stereo not given), the INHIBITION was found to be 39.4%. The result for `COCCC(=O)N1CCCC1c1nc(O)cc(-c2ccccn2)n1` (stereo not given) reads 35.2%.

On to `Cc1nc(C2CCCN2Cc2nc(C3CC3)no2)no1` (stereo not given), for which the INHIBITION is reported as 26.9%. Take `Cc1ccc(C(=O)N(CC2CCCO2)c2ccncc2)o1` (stereo not given): the INHIBITION amounted to 24.1%. The result for `Cc1ncc2c(n1)CN(Cc1nc(-c3cccs3)no1)CC2` reads 28.8%; that for `Cc1nccn1[C@@H]1CC[C@@H](N(C)S(=O)(=O)c2ccc(F)cc2)[C@H]1O`, -0.4%. With `COc1cccc(OC)c1-c1ccnc2cc(CC(=O)NC3CC3)nn12`, the INHIBITION is on record as 39.7%. Take `c1ccc2sc(CN3CCCC3c3noc(C4CC4)n3)nc2c1` (stereo not given): the INHIBITION was 78%. The result for `CC(=O)c1ccc(-n2c(C)cn(CCC#N)c2=O)cc1` reads 5.36%; that for `Cc1cnn(C2CN(CC(=O)NCC(C)C)C2)c1`, 16.9%; that for `CCN(CC)S(=O)(=O)NCc1ccc(-c2ccc(C(N)=O)c(C)n2)cc1`, -5.8%. As for `O=C(CNC(=O)c1ccccc1Cl)Nc1nccs1`, the INHIBITION is recorded as -9.72%. The result for `COC(=O)c1ccc(N2CCN(C(=O)c3cnccn3)C(C)C2)cc1` (stereo not given) reads -23.8%.

Consider `CNc1ncc(-c2csc(NC(=O)C[C@H]3COCCN3)n2)cn1`, for which the INHIBITION is on record as 24.8%. The value for `O=C(COc1ccccc1)N1C[C@@H]2COC[C@]2(COc2cccnc2)C1` was 50.3%; that for `CCc1noc(CCCC(=O)Nc2cc(C(F)(F)F)c[nH]c2=O)n1` was 29.8%. The result for `O=C(c1ccc(Oc2cccnc2)cc1)N1CCN(CCO)CC1` reads 40.6%; that for `Fc1ccc(CN2CCCC3(CCN(Cc4ncc[nH]4)C3)C2)cc1F` (stereo not given), 26%; that for `CN(Cc1ccncc1)C1COC2(CCN(Cc3cccs3)CC2)C1` (stereo not given), 4.57%. The result for `COc1ccc(C(=O)NCc2cc(N3CCOCC3)ncn2)o1` reads 8.11%.

`Cc1cc(NC(=O)C(c2cccc(F)c2)N2CCOCC2)ccn1` (stereo not given): the INHIBITION is recorded as 41.1%. The value for `CC(C)c1noc(CN2CCC(c3nc4cc(Cl)ccc4o3)CC2)n1` was 67.9%; that for `CC(NCc1ccc(OCC(N)=O)cc1)c1ccc(Cl)cc1` (stereo not given) was 43.3%; that for `CCOCCN1CCN(Cc2nnc(C3CC3)o2)CC1C` (stereo not given) was 74.2%. The result for `Cc1nc(C)n(CC2CN(Cc3ccccc3C#N)CCO2)n1` (stereo not given) reads 5.9%; that for `Cc1cc(C)n(CCC(=O)N2CCCC(c3nc(C(C)C)no3)C2)n1` (stereo not given), 30.8%. For the molecule `CC(=O)Cn1c(C)cc(=O)c2cc(F)ccc21`, the INHIBITION came to 82.4%.

On to `O=C(c1ccccc1F)N1CC2(CCNCC2)c2cc(Cl)ccc21`, for which the INHIBITION came to -27%.

With `O=C(NCc1ccccc1CN1CCOCC1)c1ccc(Br)cc1F`, the INHIBITION is on record as 62.3%.

`COc1nc2cc(C)ccc2cc1CN(C)Cc1n[nH]c2c1CCCC2`: the INHIBITION stood at 28.15%. On to `NS(=O)(=O)CCNC(=O)c1nnn(-c2ccccc2)c1C1CC1`, for which the INHIBITION came out at 56.8%. Take `c1ccc2oc(N3CCCC3Cn3cncn3)nc2c1` (stereo not given): the INHIBITION is reported as -41.1%. The result for `O=C(CCNC(=O)c1ccoc1)Nc1ccccc1F` reads 21.9%; that for `Cc1ccc(N2CCc3ncnc(N(C)C)c3CC2)nn1`, 8.6%; that for `COCC(=O)N[C@H]1C[C@@H](C(=O)NCCc2cccc(Cl)c2)N(C)C1`, 31.1%. The value for `Cc1cnn(C2CN(c3ccccc3S(=O)(=O)C(F)(F)F)C2)c1` was 89.4%; that for `O=C(CCOc1ccc(Cl)cc1)NCCCn1cccn1` was 48.8%.
